# Measured values taken from PubChem BioAssay (Tox21).
# Results filed as inconclusive are left out. Values without a mark were called inactive. The source made the active and inactive calls. Calls come from the whole dose curve; as a rule, active = well fitted cell-killing curve with a large enough effect in the repeat runs; inconclusive = weak or mixed curves, or effect the other way; inactive = flat fitted curve, though single readings scatter.
# Assay: cAMP Responsive Elements (CRE) small molecule antagonists, cell-based qHTS assay: qHTS cell viability counter screen (AID 2060913); note: nearly all actives have a fitted effect of over 40% in size
# Conditions: CRE-bla HEK293T viability, CellTiter-Glo luminescence, 5 h; series mostly up to 92.4 µM; viability change, negative = cytotoxic: at the top concentration
# How it was run: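 Cytotoxicity read in the same wells as the CRE-bla HEK293T antagonist assay: after 3 h compound with 0.25 uM NKH477 final and 2 h beta-lactamase substrate, CellTiter-Glo luminescence measured.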
# % is set by controls: 0 for no effect and ±100 for the full control effect; potency is the fitted concentration of half-maximal effect.
SMILES,"viability change, negative = cytotoxic",Potency
Cc1ccc2c(c1)c1c3n2CCNC3CCC1 (stereo not given),-0.082% [at 42.5 µM],–
COc1cc(-c2ccc(=O)[nH]n2)ccc1OC(F)F,-5.74% [at 42.5 µM],–
CCCCNc1c(C(=O)OCC)c(C)nc2c1cnn2CC,-8.38% [at 42.5 µM],–
O=C(O)CN(CCOCCOCCN(CC(=O)O)CC(=O)O)CC(=O)O,-0.164% [at 0.349 µM],–
C=CCNC(N)=S,–,inactive
CCCOCCO,–,inactive
O=[N+]([O-])c1ccccc1CCO,-7.31%,–
CCCN(CCC)CCc1cccc2c1CC(=O)N2,-2.69% [at 42.5 µM],–
NC=O,–,inactive
C=CC(=O)OCCOC(=O)CCC(=O)O,6.41%,–
CC(=O)OC(C)c1ccccc1 (stereo not given),8.71%,–
CCCCCCCCCCCc1ccccc1,1.95%,–
Cn1c(NCCN(CCO)CCCc2ccc([N+](=O)[O-])cc2)cc(=O)n(C)c1=O,9.15% [at 42.5 µM],–
O=C(O)c1ccc(O)c(O)c1,-0.76%,–
C[C@H]1O[C@H](O[C@H]2[C@H](O)[C@@H](O)[C@@H](O[C@H]3[C@H](O)[C@@H](O)[C@H](O)O[C@@H]3CO)O[C@@H]2CO)[C@H](O)[C@@H](O)[C@@H]1N[C@H]1C=C(CO)[C@@H](O)[C@H](O)[C@H]1O,11.3% [at 42.5 µM],–
O=C[C@@H](O)[C@H](O)[C@H](O)CO,2.24%,–
CC(C)CCCC(C)NCCC(C)C (stereo not given),0.826% [at 42.5 µM],–
CCCCN(CCCC)C(=S)SSC(=S)N(CCCC)CCCC,-10.1%,–
CCCCCCCC[P+](CCCCCCCC)(CCCCCCCC)CCCCCCCC,–,17.1 µM (active)
CC(=O)c1ccccc1[N+](=O)[O-],-2.05%,–

SMILES,"viability change, negative = cytotoxic",Potency
CN(C)c1ccc(C2(c3ccc(N(C)C)cc3)OC(=O)c3cc(N(C)C)ccc32)cc1,-2.17%,–
COc1ccc([C@@H]2Sc3ccccc3N(CCN(C)C)C(=O)[C@@H]2OC(C)=O)cc1,-1.51% [at 42.5 µM],–
CC(C)c1ccc2cc(C(C)C)ccc2c1,10.5%,–
CC(=O)[O][Al],9.23%,–
Cc1cc(CCCOc2c(C)cc(-c3noc(C(F)(F)F)n3)cc2C)on1,-13% [at 42.5 µM],–
CCOC(/C=C(\C)CCC=C(C)C)OCC,20.1%,–
Nc1cc(Cl)c(O)c(Cl)c1,0.64%,–
[Na+],–,inactive
O=S(=O)(O)NC1CCCCC1,–,inactive
[Cl][Nd]([Cl])[Cl],0.667%,–
CC(C)=CCOc1ccc(/C=C/C(=O)c2ccc(OCC=C(C)C)cc2OCC(=O)O)cc1,5.02% [at 42.5 µM],–
CCCCCCCCCC(=O)N(C)C,2.05%,–
CCCCCC(CC)OC(=O)CCCOc1ccc(Cl)cc1Cl (stereo not given),-4.29%,–
CC(C)NCC(O)c1ccc2ccccc2c1 (stereo not given),0.877% [at 42.5 µM],–
CCC(C)SSC(C)CC (stereo not given),0.544%,–
O=c1[nH]c2cc(C(F)(F)F)c(N3CCOCC3)cc2n(CP(=O)(O)O)c1=O,2.41% [at 42.5 µM],–
O=C(O)c1ccc(S(=O)(=O)N(Cl)Cl)cc1,–,inactive
CN(C)CCCO[C@@H]1[C@H]2OC(C)(C)O[C@H]2O[C@@H]1C(O)CO (stereo not given in full),3.05% [at 42.5 µM],–
C=C(C)C(=O)OCCCC,0%,–
CCCCCCCCCCCCCC(=O)O,–,inactive

# Assay: cAMP Responsive Elements (CRE) small molecule agonists, cell-based qHTS assay: qHTS cell viability counter screen (AID 2060914);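 note: viability read after 3 h of compound exposure; nearly all actives have a fitted effect of over 50% in size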
# Conditions: CRE-bla HEK293T viability, CellTiter-Glo luminescence, 5 h; series mostly up to 92.4 µM; activity change, negative = cytotoxicity: at the top concentration
# How it was run: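 HEK 293T CRE-bla; DMEM + 10% dialyzed FBS, 25 mM HEPES; 18 h pre-incubation; compound 3 h, 37 °C/5% CO2; CellTiter-Glo added after reporter read; luminescence after 30 min RT.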
SMILES,"activity change, negative = cytotoxicity",Potency
Cc1ccc2c(c1)c1c3n2CCNC3CCC1 (stereo not given),3.39% [at 42.5 µM],–
COc1cc(-c2ccc(=O)[nH]n2)ccc1OC(F)F,-14.4% [at 42.5 µM],–
CCCCNc1c(C(=O)OCC)c(C)nc2c1cnn2CC,-0.699% [at 42.5 µM],–
O=C(O)CN(CCOCCOCCN(CC(=O)O)CC(=O)O)CC(=O)O,-3.94% [at 0.349 µM],–
C=CCNC(N)=S,–,inactive
CCCOCCO,–,inactive
O=[N+]([O-])c1ccccc1CCO,-3.8%,–
CCCN(CCC)CCc1cccc2c1CC(=O)N2,14.7% [at 42.5 µM],–
NC=O,–,inactive
C=CC(=O)OCCOC(=O)CCC(=O)O,0.827%,–
CC(=O)OC(C)c1ccccc1 (stereo not given),8.47%,–
CCCCCCCCCCCc1ccccc1,1.21%,–
Cn1c(NCCN(CCO)CCCc2ccc([N+](=O)[O-])cc2)cc(=O)n(C)c1=O,2.33% [at 42.5 µM],–
O=C(O)c1ccc(O)c(O)c1,1.18%,–
C[C@H]1O[C@H](O[C@H]2[C@H](O)[C@@H](O)[C@@H](O[C@H]3[C@H](O)[C@@H](O)[C@H](O)O[C@@H]3CO)O[C@@H]2CO)[C@H](O)[C@@H](O)[C@@H]1N[C@H]1C=C(CO)[C@@H](O)[C@H](O)[C@H]1O,1.35% [at 42.5 µM],–
O=C[C@@H](O)[C@H](O)[C@H](O)CO,-1.15%,–
CC(C)CCCC(C)NCCC(C)C (stereo not given),-8.04% [at 42.5 µM],–
CCCCN(CCCC)C(=S)SSC(=S)N(CCCC)CCCC,11%,–
CCCCCCCC[P+](CCCCCCCC)(CCCCCCCC)CCCCCCCC,–,21.6 µM (active)
CC(=O)c1ccccc1[N+](=O)[O-],8.96%,–

SMILES,"activity change, negative = cytotoxicity",Potency
CN(C)c1ccc(C2(c3ccc(N(C)C)cc3)OC(=O)c3cc(N(C)C)ccc32)cc1,-8.13%,–
COc1ccc([C@@H]2Sc3ccccc3N(CCN(C)C)C(=O)[C@@H]2OC(C)=O)cc1,-3.22% [at 42.5 µM],–
CC(C)c1ccc2cc(C(C)C)ccc2c1,-2.34%,–
CC(=O)[O][Al],22.5%,–
Cc1cc(CCCOc2c(C)cc(-c3noc(C(F)(F)F)n3)cc2C)on1,-25.6% [at 42.5 µM],–
CCOC(/C=C(\C)CCC=C(C)C)OCC,-4.87%,–
Nc1cc(Cl)c(O)c(Cl)c1,-7.01%,–
[Na+],–,inactive
O=S(=O)(O)NC1CCCCC1,–,inactive
[Cl][Nd]([Cl])[Cl],6.08%,–
CC(C)=CCOc1ccc(/C=C/C(=O)c2ccc(OCC=C(C)C)cc2OCC(=O)O)cc1,19.1% [at 42.5 µM],–
CCCCCCCCCC(=O)N(C)C,4.26%,–
CCCCCC(CC)OC(=O)CCCOc1ccc(Cl)cc1Cl (stereo not given),-4.56%,–
CC(C)NCC(O)c1ccc2ccccc2c1 (stereo not given),-2.11% [at 42.5 µM],–
CCC(C)SSC(C)CC (stereo not given),-2.91%,–
O=c1[nH]c2cc(C(F)(F)F)c(N3CCOCC3)cc2n(CP(=O)(O)O)c1=O,0.014% [at 42.5 µM],–
O=C(O)c1ccc(S(=O)(=O)N(Cl)Cl)cc1,–,inactive
CN(C)CCCO[C@@H]1[C@H]2OC(C)(C)O[C@H]2O[C@@H]1C(O)CO (stereo not given in full),-0.0217% [at 42.5 µM],–
C=C(C)C(=O)OCCCC,18.1%,–
CCCCCCCCCCCCCC(=O)O,–,inactive
